Source: PubChem BioAssay (NCATS)
Inconclusive results are not listed. Activity calls are given as the source filed them. Unless noted, calls come from the whole dose curve; as a rule, active = well fitted curve in the direction sought with a large enough effect; inconclusive = small, poorly fitted or top-dose-only effect, or another doubt; inactive = no such curve, though single readings can be large; an effect the other way counts as inactive or inconclusive.

Experiments:
[1] = biological target: Lysosomal acid glucosylceramidase (Homo sapiens) (UniProt P04062); test: Glucocerebrosidase-p2 (AID 348; in the data active = potency below about 10 µM; note: potency is the fitted concentration of half-maximal effect); conditions: purified GBA, blue fluorogenic substrate, 40 min
Summary of the method: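 Compounds titrated from 0.6 nM upwards against 0.2 nM enzyme in pH 5.9 citric acid/KH2PO4, taurocholate, tween-20; blue fluorogenic substrate 80 uM, 40 min room temperature, stopped and read Ex 365/Em 440 for AC50.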

[2] = AP1 Signaling Pathway (AID 357; active = well fitted curve in either direction with a large enough effect, not every such curve was filed as active; note: % is set by controls: 0 for no effect and ±100 for the full control effect); conditions: ME-180 AP-1-bla reporter, EGF-induced, beta-lactamase ratio, 5 h; at 7.69 µM (top of the series) unless noted
Summary of the method: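 AP-1-bla ME-180 cells with beta-lactamase reporter under AP-1 response element, stimulated with EC50 EGF; compounds titrated, 5 hours at 37 degrees Celsius. CCF4 read at 460/530 nm ratio; positive and negative modulators judged by AC50.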

[3] = biological target: Cytochrome P450 1A2 (Homo sapiens) (UniProt P05177); test: p450-cyp1a2 (AID 410; calls by dose curve; note: potency is the fitted concentration of half-maximal effect); conditions: recombinant CYP1A2, luciferin-ME demethylation, luminescence; series mostly up to 57 µM
Summary of the method: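 Human CYP1A2 (20nM) demethylated Luciferin-ME at its Km (100uM) in 100mM KPO4. After 10 min compound preincubation, NADPH regeneration ran the reaction 60 min at room temperature. Luciferin was read by luminescence, normalized to 57 uM furafylline.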

[4] = NFAT Signaling Pathway (AID 444; active = well fitted curve in either direction with a large enough effect, not every such curve was filed as active;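 note: carbachol stimulus at about its EC50 of 1 µM final; % is set by controls: 0 for no effect and ±100 for the full control effect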); conditions: Jurkat NFAT-bla M1, carbachol, beta-lactamase ratio, 5 h; at 7.69 µM (top of the series) unless noted
Summary of the method: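 Jurkat cells with NFAT-driven β-lactamase reporter and co-expressed M1 receptor, stimulated with carbachol (final 1 uM, ~EC50), compound titration, 5 h at 37 °C. CCF4 loaded 1 h at RT; 460/530 nm ratio gave %activity and AC50.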

[5] = Stat Signaling Pathway (AID 446; active = well fitted curve in either direction with a large enough effect, not every such curve was filed as active;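 note: ME-180 cervical cancer cells given 40 pM IL-6 alongside compound; SIE-controlled beta-lactamase reporter measured as 460/530 nm FRET emission ratio; % is set by controls: 0 for no effect and ±100 for the full control effect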); conditions: ME-180 (cervical carcinoma) SIE beta-lactamase reporter, IL-6 stimulated, 5 h; series mostly up to 7.69 µM
Summary of the method: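 IL-6/STAT signaling read in ME-180 cells via an SIE beta-lactamase reporter. Stimulus was 40 pM IL-6 (its AC50) for 5 hrs, so both activation and inhibition register.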

[6] = biological target: Mitogen-activated protein kinase 10 (Mus musculus) (UniProt Q61831); test: JNK3 AlphaScreen Assay (AID 530; active = well fitted curve in either direction with a large enough effect, not every such curve was filed as active;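 note: kinase came from lysate of stimulated human HepG2 cells; signal reports phosphorylation of biotinylated GST-cJun 1-79 at Ser73 with 10 µM ATP; % is set by controls: 0 for no effect and ±100 for the full control effect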); conditions: JNK3 lysate, c-Jun phosphorylation; series mostly up to 57.1 µM
Summary of the method: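 qHTS format: compounds tested as titrations against IL-1beta/TNF-alpha-activated HepG2 lysate JNK3 with biotin-GST-cJun substrate and 10 uM ATP at room temperature. Loss of anti-phospho-cJun AlphaScreen signal indicates inhibition.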

[7] = biological target: Cytochrome P450 3A4 (Homo sapiens) (UniProt P08684); test: qHTS Assay for Activators of Cytochrome P450 3A4 (AID 885); conditions: recombinant CYP3A4, Luciferin-PPXE luminescence, 60 min; series mostly up to 57.1 µM; note: nearly all actives have a fitted effect of over 65% in size
Summary of the method: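 Quantitative HTS format: compounds preincubated with 20nM human CYP3A4 and Luciferin-PPXE substrate at KM, reaction started by NADPH regeneration, stopped after 60 min, luciferase luminescence read 20 min later.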

[8] = biological target: Cytochrome P450 2C19 (Homo sapiens) (UniProt P33261); test: qHTS Assay for Inhibitors and Substrates of Cytochrome P450 2C19 (AID 899); conditions: recombinant CYP2C19, luciferin-H EGE luminescence; series mostly up to 57.1 µM; note: potency is the fitted concentration of half-maximal effect; nearly all actives have a fitted effect of over 60% in size
Summary of the method: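 5 nM human CYP2C19 with 10uM Luciferin-H EGE (at KM) in 50mM KPO4, compound preincubated 10 min at 37C, then NADPH regeneration for 60 min at 37C. Luciferin read by luminescence after detection reagent; normalized to 57uM ketoconazole as full inhibition.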

[9] = biological target: Dual specificity protein kinase CLK4 (Homo sapiens) (UniProt Q9HAZ1); test: qHTS Assay for Inhibitors of CDC-like Kinase 4 (Kinase-Glo Assay) (AID 1770); conditions: recombinant Clk4, Kinase-Glo ATP depletion luminescence; series mostly up to 66.7 µM; note: % is set by controls: 0 for no effect and ±100 for the full control effect; nearly all actives have a fitted effect of over 65% in size
Summary of the method: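 25 nM Clk4 with 100 uM RS repeat peptide and 1 uM ATP (final) in Tris pH7.5, 10 mM MgCl2, 4.5 h at room temperature. Remaining ATP measured by Kinase-Glo luciferase luminescence.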

[10] = biological target: Dual specificity protein kinase CLK4 (Homo sapiens) (UniProt Q9HAZ1); test: qHTS Assay for Inhibitors of CDC-like Kinase 4 (ADP-Glo Assay) (AID 1771); conditions: recombinant CLK4, ADP-Glo luminescence; series mostly up to 80 µM; note: % is set by controls: 0 for no effect and ±100 for the full control effect; nearly all actives have a fitted effect of over 70% in size
Summary of the method: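 Clk4 (25 nM) was incubated 1 hr at room temperature with 100 uM RS repeat peptide and 1 uM ATP in buffer with 2 mM MgCl2, 0.5 mM EGTA, 2.5 mM DTT. ADP formed was quantified by ADP-Glo luminescence.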

[11] = biological target: Dual specificity protein kinase CLK4 (Homo sapiens) (UniProt Q9HAZ1); test: qHTS Assay for Inhibitors of CDC-like Kinase 4 (ADP-FP Assay) (AID 1795); conditions: Transcreener ADP fluorescence polarization; series mostly up to 50 µM;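 note: recombinant human CLK4 phosphorylating RS repeat peptide at 1 µM ATP; % is set by controls: 0 for no effect and ±100 for the full control effect; nearly all actives have a fitted effect of over 60% in size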
Summary of the method: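 Recombinant Clk4 (6.25 nM) phosphorylated 100 uM RS repeat peptide with 1 uM ATP in 25 mM Tris pH 7.5, 10 mM MgCl2, 0.5 mM EGTA, 2.5 mM DTT, 0.01% Triton X-100 for 1 h. ADP was detected by Transcreener ADP2 competitive fluorescence polarization after 30 min at room temperature.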

Dual specificity protein kinase CLK4 (Homo sapiens), sequence (Q9HAZ1 whole entry, looked up): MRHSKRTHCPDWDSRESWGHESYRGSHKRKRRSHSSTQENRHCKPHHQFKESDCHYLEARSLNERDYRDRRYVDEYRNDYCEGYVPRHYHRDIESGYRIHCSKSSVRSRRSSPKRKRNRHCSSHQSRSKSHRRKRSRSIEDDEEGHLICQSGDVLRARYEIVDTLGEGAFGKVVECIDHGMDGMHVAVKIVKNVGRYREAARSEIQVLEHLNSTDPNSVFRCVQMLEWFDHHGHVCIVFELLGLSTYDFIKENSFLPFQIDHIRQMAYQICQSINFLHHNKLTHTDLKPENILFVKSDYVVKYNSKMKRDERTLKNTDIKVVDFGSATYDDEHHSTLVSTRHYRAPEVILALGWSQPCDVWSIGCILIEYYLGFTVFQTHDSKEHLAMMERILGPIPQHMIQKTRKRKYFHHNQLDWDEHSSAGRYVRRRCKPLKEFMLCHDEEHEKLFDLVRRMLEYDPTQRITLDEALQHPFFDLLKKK
Cytochrome P450 1A2 (Homo sapiens), sequence (P05177 whole entry, looked up): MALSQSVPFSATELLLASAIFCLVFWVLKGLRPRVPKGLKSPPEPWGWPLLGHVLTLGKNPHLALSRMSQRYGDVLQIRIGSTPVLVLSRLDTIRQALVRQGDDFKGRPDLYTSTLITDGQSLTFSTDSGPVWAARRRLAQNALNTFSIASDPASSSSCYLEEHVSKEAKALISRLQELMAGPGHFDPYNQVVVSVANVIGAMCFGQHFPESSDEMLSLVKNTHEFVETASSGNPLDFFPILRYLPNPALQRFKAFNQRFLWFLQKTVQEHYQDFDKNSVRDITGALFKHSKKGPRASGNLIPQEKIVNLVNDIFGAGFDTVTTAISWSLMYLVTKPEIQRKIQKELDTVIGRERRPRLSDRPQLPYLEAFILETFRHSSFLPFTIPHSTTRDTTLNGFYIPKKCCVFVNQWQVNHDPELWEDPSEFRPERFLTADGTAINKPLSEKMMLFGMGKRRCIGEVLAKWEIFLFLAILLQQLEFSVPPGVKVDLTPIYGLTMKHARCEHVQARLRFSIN
Lysosomal acid glucosylceramidase (Homo sapiens), sequence (P04062 whole entry, looked up): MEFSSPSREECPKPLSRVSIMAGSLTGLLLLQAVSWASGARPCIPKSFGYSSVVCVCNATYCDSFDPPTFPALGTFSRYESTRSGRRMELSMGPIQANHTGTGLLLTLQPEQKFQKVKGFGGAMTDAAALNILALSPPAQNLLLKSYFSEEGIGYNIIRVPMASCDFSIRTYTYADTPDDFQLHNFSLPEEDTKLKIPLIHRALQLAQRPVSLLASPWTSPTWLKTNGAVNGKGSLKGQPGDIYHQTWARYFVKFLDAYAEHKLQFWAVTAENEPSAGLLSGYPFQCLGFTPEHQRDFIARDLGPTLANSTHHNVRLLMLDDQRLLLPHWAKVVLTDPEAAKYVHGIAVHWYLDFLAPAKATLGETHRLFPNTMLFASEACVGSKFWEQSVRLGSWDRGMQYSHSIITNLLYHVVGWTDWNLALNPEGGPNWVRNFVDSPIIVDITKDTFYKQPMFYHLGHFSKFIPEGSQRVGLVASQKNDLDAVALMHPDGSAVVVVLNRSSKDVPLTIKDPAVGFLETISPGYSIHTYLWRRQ
Cytochrome P450 3A4 (Homo sapiens), sequence (P08684 whole entry, looked up): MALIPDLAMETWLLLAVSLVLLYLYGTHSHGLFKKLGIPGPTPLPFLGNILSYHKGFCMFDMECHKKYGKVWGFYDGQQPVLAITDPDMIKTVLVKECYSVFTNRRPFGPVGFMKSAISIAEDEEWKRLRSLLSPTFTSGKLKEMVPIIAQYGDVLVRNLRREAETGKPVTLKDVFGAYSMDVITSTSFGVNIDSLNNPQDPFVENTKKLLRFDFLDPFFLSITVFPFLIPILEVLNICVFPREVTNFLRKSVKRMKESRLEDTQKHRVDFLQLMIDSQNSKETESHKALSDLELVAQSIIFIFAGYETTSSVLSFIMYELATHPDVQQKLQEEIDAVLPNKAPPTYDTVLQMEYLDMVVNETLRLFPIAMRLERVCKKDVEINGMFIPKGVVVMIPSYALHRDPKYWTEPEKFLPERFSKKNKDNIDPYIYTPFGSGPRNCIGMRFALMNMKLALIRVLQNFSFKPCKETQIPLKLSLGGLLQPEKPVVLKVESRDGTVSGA
Cytochrome P450 2C19 (Homo sapiens), sequence (P33261 whole entry, looked up): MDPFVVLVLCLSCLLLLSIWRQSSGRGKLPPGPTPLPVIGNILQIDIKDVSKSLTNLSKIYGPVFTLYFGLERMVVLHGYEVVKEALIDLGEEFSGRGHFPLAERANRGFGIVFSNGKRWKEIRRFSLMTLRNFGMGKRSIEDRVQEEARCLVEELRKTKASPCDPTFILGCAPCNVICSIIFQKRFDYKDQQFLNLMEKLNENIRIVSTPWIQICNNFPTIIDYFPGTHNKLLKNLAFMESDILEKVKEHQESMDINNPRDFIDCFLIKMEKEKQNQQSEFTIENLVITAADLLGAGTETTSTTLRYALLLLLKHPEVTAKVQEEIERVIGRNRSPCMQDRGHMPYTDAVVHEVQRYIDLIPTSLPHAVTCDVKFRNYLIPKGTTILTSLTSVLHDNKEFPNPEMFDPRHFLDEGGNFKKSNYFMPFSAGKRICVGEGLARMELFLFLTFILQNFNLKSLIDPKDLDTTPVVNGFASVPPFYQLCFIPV

COc1cccc(Cn2c(=O)c(CCc3ccccc3)nc3cnc(N(C)C)nc32)c1
active: Potency [3] 15.8 µM | Potency [8] 0.794 µM
inactive: Potency [1] > 11.4 µM | activity change, negative = inhibition [2] -2.39% | activity change, negative = inhibition [4] 6.19% | outcome [5] | Potency [6] | outcome [7] | Potency [9] | Potency [10] | Potency [11]
